Among the data in PubChem BioAssay (NCI) are growth values, retold here.

SMILES strings stand for the structures. This is part of a sample that, as a whole, favours compounds with a hit. Of some 83,000 tested, about 20% had one in any assay.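 Each cell line was grown in a 96-well plate and treated with one concentration of compound for 48 hours. Values below 10 were considered active.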 Values without a mark were called inactive. Calls of active or inactive are those of the source.

What all share (assay): NCI-60 one-dose screen, 48 h (100 = growth as untreated, 0 = no growth, -100 = all killed)
The subject of one test is HCT-15 colon. As to conditions: 10 µM unless noted.
For a further test, the system named is HT29 colon. To be noted: 10 µM unless noted.
The subject of a further test is SNB-75 CNS. As to conditions: 10 µM unless noted.
A further test concerns SNB-19 CNS. To be noted: 10 µM unless noted.
The test system of another test is U251 CNS. As to conditions: 10 µM unless noted.
The next test concerns SK-MEL-5 melanoma. To be noted: 10 µM unless noted.
In another test the test system is UACC-62 melanoma. As to conditions: 10 µM unless noted.
The subject of the next test is LOX IMVI melanoma. To be noted: 10 µM.
The next test relates to SK-MEL-28 melanoma. As to conditions: 10 µM unless noted.
The subject of a further test is PC-3 prostate. As to conditions: 10 µM unless noted.

Regarding `COC1OC(COC(C)=O)C(OC(C)=O)C(OC(C)=O)C1OC(C)=O` (stereo not drawn), the growth in the test with HCT-15 colon is 97.2%; with HT29 colon, 95.5%; in the test with SNB-75 CNS it was 95.7%; with SNB-19 CNS, 102%; in the test with U251 CNS, 102%; with SK-MEL-5 melanoma it was 117%. The growth was 86.5% with UACC-62 melanoma, 98.5% in the test with LOX IMVI melanoma and 94.2% with SK-MEL-28 melanoma.

Turning to `C/C(=N\O)c1ccccn1`, the growth in the test on HCT-15 colon was 102%; in the test with HT29 colon, 97.3%; with SNB-75 CNS it was 96.9%; in the test on SNB-19 CNS, 95.2%; in the test with U251 CNS it was 88.8%; with SK-MEL-5 melanoma it was 105%. Besides, the growth with LOX IMVI melanoma is 99.1%; in the test on SK-MEL-28 melanoma, 110%.

As to `NNc1ncccn1`, the growth with HCT-15 colon was 106%; in the test on HT29 colon it was 91.8%; in the test on SNB-75 CNS, 80.2%; in the test on SNB-19 CNS it was 111%; with U251 CNS, 102%; in the test with SK-MEL-5 melanoma, 115%. Further, the growth in the test with LOX IMVI melanoma is 96.9%; in the test on SK-MEL-28 melanoma it was 106%.

Consider `O=C(O)CSCC(=O)Nc1cc(C(F)(F)F)ccc1Cl`, for which the growth in the test on HCT-15 colon is 103%; with HT29 colon, 104%; in the test on SNB-75 CNS, 125%; with SNB-19 CNS, 106%; in the test on U251 CNS, 106%; with SK-MEL-5 melanoma, 102%. Besides, the growth was 99.6% with UACC-62 melanoma and 114% with SK-MEL-28 melanoma.

Regarding `CNc1ccccc1C(=O)N/N=C/C=C/c1ccccc1`, the growth in the test with HCT-15 colon was 33.8%; in the test on HT29 colon it was 3.82% (active); in the test with SNB-75 CNS, -15.6% (active); in the test with SNB-19 CNS, 53.9%; in the test on PC-3 prostate, 18.7%; in the test on SK-MEL-5 melanoma it was 18.2%. Besides, the figures for the growth in the test on UACC-62 melanoma, in the test with LOX IMVI melanoma and in the test with SK-MEL-28 melanoma were 49.3%, 14.7% and 39.3%, respectively.

`Nc1nc2nnc(-c3ccccc3)c(-c3ccccc3)n2n1`: the growth is 94.7% with HCT-15 colon; 97.4% with HT29 colon; 91.4% in the test with SNB-75 CNS; 80% with SNB-19 CNS; 111% in the test on U251 CNS; 86.5% in the test on SK-MEL-5 melanoma. Also, the figures for the growth in the test with UACC-62 melanoma, in the test on LOX IMVI melanoma and in the test with SK-MEL-28 melanoma were 87.8%, 87.6% and 86.3%, respectively.

With `CNc1ccccc1C(N)=O`, the growth was 101% in the test with HCT-15 colon; 103% in the test on HT29 colon; 91.8% in the test on SNB-75 CNS; 94.8% with SNB-19 CNS; 92.8% in the test with U251 CNS; 101% in the test with SK-MEL-5 melanoma. Moreover, the growth in the test on UACC-62 melanoma is 93.8%; with SK-MEL-28 melanoma it was 107%.

As to `Nc1ccn(C2OC(CO)C(O)C2F)c(=O)n1` (stereo not drawn), the growth in the test with HCT-15 colon is 95.8%; in the test on HT29 colon, 79%; with SNB-75 CNS it was 79.5%; in the test with SNB-19 CNS it was 90.5%; in the test with U251 CNS it was 78.6%; in the test on SK-MEL-5 melanoma it was 92.5%. Moreover, the growth with UACC-62 melanoma is 77.7%; in the test on LOX IMVI melanoma it was 79.6%; with SK-MEL-28 melanoma it was 60.5%.

For the compound `NNC(=O)c1ccccc1N`, the growth with HCT-15 colon is 110%; with HT29 colon, 106%; in the test on SNB-75 CNS it was 87.9%; in the test with SNB-19 CNS, 114%; in the test with U251 CNS, 106%; in the test on SK-MEL-5 melanoma, 107%. For the same compound, the growth is 105% in the test on LOX IMVI melanoma and 117% in the test with SK-MEL-28 melanoma.

Consider `Nc1cc(N)ncn1`, for which the growth with HCT-15 colon is 102%; with HT29 colon, 104%; in the test on SNB-75 CNS, 88.9%; in the test with SNB-19 CNS, 96.1%; in the test with U251 CNS it was 104%; in the test on SK-MEL-5 melanoma, 98.3%. For the same compound, the growth in the test on LOX IMVI melanoma was 98.4%; in the test with SK-MEL-28 melanoma, 98.9%.

With `Cc1nc(C)c(C(=O)O)cc1C(=O)O`, the growth in the test on HCT-15 colon is 103%; with HT29 colon it was 109%; in the test on SNB-75 CNS, 91.5%; in the test with SNB-19 CNS it was 109%; in the test on U251 CNS, 107%; in the test with SK-MEL-5 melanoma it was 111%. The growth is 105% in the test with UACC-62 melanoma, 95.8% in the test with LOX IMVI melanoma and 112% in the test on SK-MEL-28 melanoma.

For `CC(=O)c1cccc(O)c1`, the growth in the test on HCT-15 colon was 101%; in the test on HT29 colon, 92.1%; with SNB-75 CNS it was 91.4%; in the test with SNB-19 CNS, 108%; in the test on U251 CNS it was 97.2%; with SK-MEL-5 melanoma it was 100%. The growth was 109% in the test on UACC-62 melanoma, 94.6% with LOX IMVI melanoma and 109% with SK-MEL-28 melanoma.

Take `COc1ccc(C(=O)C(=O)c2ccccc2)cc1`: the growth was 91.9% in the test with HCT-15 colon; 107% with HT29 colon; 104% with SNB-75 CNS; 100% in the test with SNB-19 CNS; 101% in the test on U251 CNS; 99.2% with UACC-62 melanoma. Besides, in the test on SK-MEL-28 melanoma, the growth is 110%.

As for `CC1(c2ccccc2)CO1` (stereo not drawn), the growth in the test with HCT-15 colon is 102%; with HT29 colon it was 112%; with SNB-75 CNS, 89.9%; with SNB-19 CNS it was 102%; in the test on U251 CNS, 97.6%; in the test on SK-MEL-5 melanoma, 105%. In addition, the growth is 103% with LOX IMVI melanoma and 105% in the test on SK-MEL-28 melanoma.

Consider `NNc1ncnc2c1ncn2C1OC(CO)C(O)C1O` (stereo not drawn), for which the growth was 11.2% in the test with HCT-15 colon; 9.12% (active) in the test on HT29 colon; 94.2% with SNB-75 CNS; 57.8% in the test with SNB-19 CNS; 39.7% in the test with U251 CNS; 60.5% in the test on UACC-62 melanoma. Further, the growth with LOX IMVI melanoma was 32.6%; in the test on SK-MEL-28 melanoma, 88.8%.

As to `COc1ccc(C2CC(c3ccccc3)=Nc3ccccc3S2)cc1` (stereo not drawn), the growth with HCT-15 colon is 98.3%; in the test with HT29 colon, 92.8%; in the test with SNB-75 CNS it was 80.7%; in the test on SNB-19 CNS, 93.8%; with PC-3 prostate, 82.7%; with SK-MEL-5 melanoma it was 94.2%. For the same compound, the growth in the test with UACC-62 melanoma is 97.9%; in the test with LOX IMVI melanoma, 95%; in the test with SK-MEL-28 melanoma it was 98.4%.

Take `FC(F)(F)c1cc(NC2=NCCN=C(Nc3cc(C(F)(F)F)cc(C(F)(F)F)c3)SS2)cc(C(F)(F)F)c1`: the growth was 37.8% with HCT-15 colon; 49% in the test with HT29 colon; 71.5% with SNB-75 CNS; 56.5% in the test on SNB-19 CNS; 23.3% in the test with U251 CNS; 50.2% in the test with SK-MEL-5 melanoma. For the same compound, the growth in the test with UACC-62 melanoma is 35.6%; with LOX IMVI melanoma, 50.5%; in the test with SK-MEL-28 melanoma, 74.7%.
